Test results reported in PubChem BioAssay (NCI).
The panel holds about 83,000 compounds, 20% with a hit somewhere; the sample as a whole holds those more often.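 Single-dose data. Exposure time 48 hours. Values below 10 considered active.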 Unmarked numbers belong to inactive results. Calls of active or inactive are those of the source.

Columns and labels:
Test in all cases: NCI-60 one-dose screen, 48 h (100 = growth as untreated, 0 = no growth, -100 = all killed)
Details in all cases: 10 µM
NCI-H23 lung = system: NCI-H23 lung
NCI-H226 lung = system: NCI-H226 lung
HOP-62 NSCLC = system: HOP-62 NSCLC
NCI-H460 lung = system: NCI-H460 lung
HOP-92 NSCLC = system: HOP-92 NSCLC
NCI-H522 lung = system: NCI-H522 lung
A549/ATCC NSCLC = system: A549/ATCC NSCLC
786-0 renal = system: 786-0 renal
COLO 205 colon = system: COLO 205 colon
DU-145 prostate = system: DU-145 prostate
K-562 leukemia = system: K-562 leukemia
MALME-3M melanoma = system: MALME-3M melanoma
MDA-MB-231 breast = system: MDA-MB-231 breast
RXF 393 renal = system: RXF 393 renal
SF-268 CNS = system: SF-268 CNS
SF-295 CNS = system: SF-295 CNS
SF-539 CNS = system: SF-539 CNS
M14 melanoma = system: M14 melanoma
UACC-257 melanoma = system: UACC-257 melanoma

Structure (SMILES) | growth (NCI-H23 lung) | growth (NCI-H226 lung) | growth (HOP-62 NSCLC) | growth (NCI-H460 lung) | growth (HOP-92 NSCLC) | growth (NCI-H522 lung) | growth (A549/ATCC NSCLC) | growth (786-0 renal) | growth (COLO 205 colon) | growth (DU-145 prostate) | growth (K-562 leukemia) | growth (MALME-3M melanoma) | growth (MDA-MB-231 breast) | growth (RXF 393 renal) | growth (SF-268 CNS) | growth (SF-295 CNS) | growth (SF-539 CNS) | growth (M14 melanoma) | growth (UACC-257 melanoma)
N#Cc1c(-c2ccc(Cl)cc2)csc1NC(=O)Nc1ccc(Cl)c(C(F)(F)F)c1 | 15.8% | 8.81% (active) | 14.5% | 2.11% (active) | -9.88% (active) | -12.8% (active) | 18.3% | 35.9% | -30.4% (active) | 5.84% (active) | 9.03% (active) | -26.7% (active) | 2.12% (active) | 33.7% | 27.8% | -27.2% (active) | 31.5% | 8.06% (active) | 
COc1cc(/C=C2\CCCC3=C2N=C2SC(C)=CN2C3c2cc(OC)c(OC)c(OC)c2)cc(OC)c1OC (stereo unspecified) | -30.4% (active) | -56.7% (active) | -19.6% (active) | 1.37% (active) | 55.4% | -21.8% (active) | -23.4% (active) | -18.1% (active) | -71% (active) | -26.9% (active) | 20.4% | 4.83% (active) | 18.9% | -71.9% (active) | 14.7% | 2.48% (active) | 7.53% (active) | 2.47% (active) | -27% (active)
CCCCCCCCCCOC(c1ccccc1)c1ccccc1 | 83% | 85.5% | 87.8% | 101% | 103% | 75.8% | 83.6% | 98% | 104% | 105% | 85.6% | 95.7% | 88.4% | 94.2% | 94.2% | 89.6% | 102% | 90.9% | 102%
Cc1c(O)c(=O)ccn1C1CCC(CC2CCC(n3ccc(=O)c(O)c3C)CC2)CC1 (stereo unspecified) | 39.5% | 42.1% | 36.2% | 12.5% | 51.8% | 31.3% | 46.4% | 46.5% | 23.5% | 39.6% | 18.3% | 63.8% | 43.4% | 44.1% | 30.1% | 54.9% | 11.9% | 47.2% | 45.5%
COc1ccc(/C=C/C(=O)C(=O)/C=C/c2ccc(OC)c(OC)c2)cc1OC | 21.6% | 38.9% | 93.2% | 51.7% | 109% | 47.8% | 69.9% | 3.43% (active) | -20.8% (active) | 22.5% | 7.11% (active) | 54.5% | 2.99% (active) | -63.3% (active) | 13.2% | 73.8% | 6.56% (active) | -10.5% (active) | 
Cc1noc(C)c1CSc1ccccc1C(=O)N1CCN(c2cccc(C(F)(F)F)c2)CC1 | 67.9% | 75.6% | 91.5% | 84.2% | 68.1% | 62% | 73.7% | 87.5% | 74.2% | 95.7% | 52.8% | 84.5% | 65.7% | 99.8% | 95.3% | 75.2% | 87.4% | 71.6% | 
NC(=O)c1cccc(-n2ccc3cc(NC(=O)Nc4ccc(Cl)c(C(F)(F)F)c4)ccc32)n1 | 82.2% | 66.2% | 86.5% | 68% | 97.6% | 64.7% | 68.2% | 49.1% | 85.6% | 95% | 59.3% | 87.8% | 75.8% | 2.44% (active) | 76.6% | 58.2% | 44.2% | 78.8% | 93.3%
CC(=O)Oc1cc(OC(C)=O)c2ccccc2c1OC(C)=O | 70.8% | 88.4% | 90% | 86.6% | 107% | 68.2% | 82.5% | 103% | 92.9% | 67% | 70.5% | 67.3% | 67.7% | 93.1% | 87.9% | 103% | 100% | 84.1% | 81.4%
Nc1nc(Cn2c(-c3nonc3N)nc3ccccc32)nc(N2CCCCC2)n1 | 90.5% | 94.4% | 91.7% | 99.4% | 82.3% | 71.7% | 93.1% | 92% | 94.4% | 99% | 49.3% |  | 84.8% | 87.7% | 95.6% | 96.7% | 101% | 98.4% | 93.1%
O=C1c2ccccc2C(=O)N1CCCCNc1ccccc1 | 104% | 91.7% | 122% | 89.3% | 106% | 101% | 78.2% | 63.7% | 114% | 102% | 149% |  | 79.6% | 104% | 54.1% | 98% | 74.6% | 98.9% | 106%
Cc1cc(=O)n2nnc3cc(C(F)(F)F)ccc3n12 | 101% | 115% | 117% | 114% | 93.9% | 97.4% | 105% | 104% | 108% | 105% | 99.1% |  | 108% | 123% | 107% | 92.7% | 106% | 113% | 106%
COc1ccc2c(c1)C(=O)/C(=C/c1cccc(OCC(=O)c3ccc([N+](=O)[O-])cc3)c1)CO2 | -15% (active) | 70.5% | 77% | 73.9% | 60.9% | -53.4% (active) | 23.7% | 82.8% | 98.4% | 63.4% | -81.2% (active) | 30.4% | 60.9% |  | 62.8% | 43.3% | 27.8% | 8.08% (active) | -49.4% (active)
CC[N+](CC)=c1ccc2nc3c(cc(NCc4ccccc4)c4ccccc43)oc-2c1 | -76% (active) | -34.4% (active) | -99.6% (active) | -66.4% (active) | -7.03% (active) | -82.3% (active) | -90.2% (active) | -62.7% (active) | -89.4% (active) | -95.8% (active) | -26.1% (active) |  | -69.6% (active) | -91.4% (active) | -15.9% (active) | -98.9% (active) | -87% (active) | -74.4% (active) | -98.4% (active)
CNS(=O)(=O)Oc1ccc(-c2sc3cc(OS(=O)(=O)NC)ccc3c2C(=O)c2ccc(OCCN3CCCCC3)cc2)cc1 | 65.6% | 84.4% | 79.8% | 42.4% | 64.2% | 78.7% | 62.4% | 73.5% | 77.9% | 98.2% | 9.88% (active) | 57.7% | 79.1% | 38.8% | 87.9% | 89.3% | 65% | 65.7% | 70%
COc1cc(C(=O)N2CCN(c3cc4c(cc3F)c(=O)c(C(=O)NO)cn4C3CC3)CC2)cc(OC)c1OC | 94.9% | 95.1% | 97% | 105% | 99.1% | 87.4% | 99% | 93.6% | 104% | 104% | 103% | 105% | 98.8% | 104% | 98% | 103% | 101% | 103% | 
O=C1/C=C/[C@@H](O)[C@@H]2C[C@@H](O)C[C@H]2/C=C/CCC[C@H](CCc2ccc(NC(=S)Nc3ccc4c(c3)C(=O)OC43c4ccc(O)cc4Oc4cc(O)ccc43)cc2)O1 | 4.65% (active) | 17.4% | 25% | 15.4% | -4.85% (active) | -31% (active) | 17.3% |  |  | 17.4% | 13.5% | -1.26% (active) | -88.7% (active) | -30.2% (active) | 12.8% | 22.2% | 29.4% | 10.9% | 0.525% (active)
CCN(CC)CCOC(=O)c1cc(OCc2ccccc2)c(OCc2ccccc2)c(OCc2ccccc2)c1 | 58.6% | 73.6% | 62.4% | 12.4% | 40% | 45% |  | 52.1% | 62.1% | 64.6% | 0.819% (active) | 54% | 16% | 47% | 59.3% | 84.5% | 81.1% | 18.4% | 73.8%
